Screening data as filed in PubChem.
Hits are enriched below; roughly 1.4% of the tested compounds scored in any of these assays.
Giardia FBPA inh = inhibitors of Giardia lamblia fructose-1,6-bisphosphate aldolase | purified Giardia FBPA | Potency, µM (highest dose often 59.6 µM), inactives show top-dose activity, negative = inhibition, usual class: inhibitors | hit rate 0.71% among 290,000 | AID 2451; also: potency is read from the fitted curve at half-maximal effect; % is scaled to controls: 0 for no effect and ±100 for the full control effect; nearly all actives have a fitted effect of over 55% in size
Target sequence (A8B2U2 whole entry, looked up): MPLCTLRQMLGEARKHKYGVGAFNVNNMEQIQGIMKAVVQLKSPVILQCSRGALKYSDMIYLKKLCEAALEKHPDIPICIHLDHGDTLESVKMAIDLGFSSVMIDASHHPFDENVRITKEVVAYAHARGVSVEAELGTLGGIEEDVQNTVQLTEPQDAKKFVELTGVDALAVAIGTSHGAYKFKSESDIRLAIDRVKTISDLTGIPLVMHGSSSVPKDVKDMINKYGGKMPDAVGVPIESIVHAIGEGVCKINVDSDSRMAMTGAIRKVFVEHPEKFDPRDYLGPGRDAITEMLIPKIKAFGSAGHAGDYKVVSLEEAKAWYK
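40 nM FBPA preincubated 10 min at RT with compound (up to 57.5 uM final), then substrate plus GAPDH/TPI/NAD/arsenate coupling and diaphorase/resazurin added. Fluorescence read after 20 min at RT, 525/598 nm.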
SARS PLpro yeast-1 = blocks SARS-CoV papain-like protease in a yeast assay; S. cerevisiae expressing SARS-CoV PLpro, growth rescue; Potency, µM (top dose mostly 32.9 µM), for the others: at the highest dose activity, positive = growth rescue, usual class: activators; hit rate 0.19% among 330,000; calls by dose curve; also: potency is read from the fitted curve at half-maximal effect; 0% is about no effect; nearly all actives have a fitted effect of over 55% in size
AmpC no deterg = inhibitors of E. coli AmpC beta-lactamase without detergent. P00811. AmpC nitrocefin hydrolysis, absorbance 480 nm, 0.0001% Triton. Potency, µM (doses to about 57.1 µM), without a hit: at the top dose activity change, negative = inhibition, most hits filed as inhibitors. hit rate 0.52% among 330,000. AID 485341;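 also: potency is read from the fitted curve at half-maximal effect; plate controls were no compound for no effect and no enzyme for full effect; nearly all actives have a fitted effect of over 20% in size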
Target sequence (P00811 whole entry, looked up): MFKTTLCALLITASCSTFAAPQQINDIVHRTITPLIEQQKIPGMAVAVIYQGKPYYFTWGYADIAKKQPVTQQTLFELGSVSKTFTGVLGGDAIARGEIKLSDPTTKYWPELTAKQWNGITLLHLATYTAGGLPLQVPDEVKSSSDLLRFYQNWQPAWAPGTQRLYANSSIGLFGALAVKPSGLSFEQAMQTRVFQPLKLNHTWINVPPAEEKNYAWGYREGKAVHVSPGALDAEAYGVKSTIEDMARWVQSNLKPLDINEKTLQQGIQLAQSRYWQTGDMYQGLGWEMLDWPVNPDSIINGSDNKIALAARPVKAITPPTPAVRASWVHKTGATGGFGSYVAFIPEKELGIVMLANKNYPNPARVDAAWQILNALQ
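20 mM phosphate pH 7.0 + 0.01% (detergent screen) or 0.0001% Triton X-100; 5.3 nM AmpC reagent; cpd preinc 15 min RT; nitrocefin (800 uM stock) to start; A480 q20 s × 4 min; Activity was normalised to no-enzyme and no-compound control wells.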
NS1 inh = blocks influenza NS1 protein function | Potency, µM (titrated, usually from 46.1 µM), for inactives: at the highest dose activity, positive = more growth | hit rate 0.4% among 270,000 | AID 2326; calls by dose curve; also: potency is read from the fitted curve at half-maximal effect; actives are rising curves; nearly all actives have a fitted effect of over 50% in size
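S. cerevisiae expressing influenza A NS1, grown in glucose, washed, then diluted 1:100 into pH 6.0 -URA galactose medium with 23 nl compound. Growth recovery read as OD600; NS1-free strain serves as control.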
AmpC inh detg = AmpC beta-lactamase inhibition with detergent present. AmpC hydrolysis of nitrocefin, absorbance 480 nm, 0.01% Triton. Potency, µM (series often up to 114 µM), for inactives: top-dose activity change, negative = inhibition, actives largely listed as inhibitors. AID 485294. P00811. hit rate 0.041% among 370,000;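 also: potency is read from the fitted curve at half-maximal effect; 0% = no-compound wells and -100% = no-enzyme wells; nearly all actives have a fitted effect of over 25% in size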
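AmpC (5.3 nM in the dispensed reagent) in 20 mM phosphate pH 7.0 with 0.01% (detergent screen) or 0.0001% Triton X-100 was preincubated with compounds for 15 min at room temperature. Nitrocefin was then added from an 800 uM solution, and hydrolysis was followed at 480 nm.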
SARS PLpro yeast-2 = Inhibits SARS-CoV PLP in yeast, hit validation. calls only. yeast expressing SARS-CoV PLpro, growth phenotype rescue. hit rate 19% among 1,000. AID 652038. shares compounds with SARS PLpro yeast-1; call rule not given here
Starred values were filed as active, the others as inactive; i = inactive; ? = inconclusive; · = no result given; + = active, no number; ! = not confirmed by another sample. Unless noted, calls follow the shape of the dose curve; as a rule, active = well fitted curve in the direction sought with a large enough effect; inconclusive = small, poorly fitted or top-dose-only effect, or another doubt; inactive = no such curve, though single readings can be large; an effect the other way counts as inactive or inconclusive.

SMILES	Giardia FBPA inh	SARS PLpro yeast-1	AmpC no deterg	NS1 inh	AmpC inh detg	SARS PLpro yeast-2
O=[N+]([O-])c1ccccc1S(=O)(=O)Nc1ccc(-c2ccc(N3CCOCC3)nn2)cc1	·	-4.0%	-26.6%	·	-5.6%	·
Cc1ccc(OCC(=O)NN=C2c3ccccc3-c3ccccc32)cc1	1.7%	-3.6%	-10.6%	1.9%	?	·
CCN(CC1CCCN(CCc2cccc(OC)c2)C1)C(=O)C=C(C)C (stereo not given)	1.9%	-9.8%	0.3%	-0.3%	-8.4%	·
Cc1cnc(NS(=O)(=O)c2ccc(Cl)cc2)c(Br)c1	-7.9%	-3.8%	-32.4%	-60.5%	-7.9%	·
O=C(N/N=C/c1ccoc1)c1ccccc1Br	1.8%	?	-26.1%	-2.6%	-6.4%	·
CC(C)C[C@H]1CN=C(N(C)C)N1CCCCc1ccccc1	·	6.31µM*	14.5%	·	?	i
COc1ccc(N(CN2C(=O)c3ccccc3C2=O)C(=O)COc2ccc(Cl)cc2Cl)cc1	2.5%	12.6µM*	-7.0%	-13.7%	-10.3%	i
Cn1c(Cl)cnc1C(O)(c1ccccc1)c1ccccc1	0.4%	0.2%	-14.7%	5.9%	1.0%	·
C[C@]12CC[C@@H]3c4ccc(O)cc4CC[C@H]3[C@@H]1C[C@@H](O)[C@@H]2O[C@@H]1O[C@H](C(=O)O)[C@@H](O)[C@H](O)[C@H]1O	-2.6%	?	-53.1%	-0.5%	-6.1%	i
COc1ccc2oc(=O)c(C(=O)N3CCN(c4ccccc4)CC3)cc2c1	-0.7%	3.4%	27.3%	-16.8%	-7.7%	·
CSc1nnc(C)c(/C=C/Nc2ccc(Cl)cc2)n1	-9.3%	-1.7%	14.8%	-7.2%	-8.1%	·
Cc1ccc(-c2cc(C(=O)N(C)Cc3cnn(C)c3C)c3cc(Br)ccc3n2)cc1	-0.8%	-25.0%	215.1%	-8.6%	?	·
Nc1nonc1NC(=O)CSc1nc2ccccc2s1	-16.6%	·	·	-46.9%	3.5%	·
NC(=S)N/N=C/c1ccccc1OCc1cccc(Cl)c1	-16.8%	15.8µM*	-54.8%	6.2%	?	?
O=C(Nc1nccs1)c1cn(-c2ccccc2)nc1-c1ccccc1	3.4%	?	-22.0%	20.7%	-1.7%	·
O=C(O)c1cccc(NC(=S)N/N=C/c2ccccn2)c1	-9.8%	5.01µM*	-28.4%	·	4.5%	+
CCOc1cc(CN2CCN(C(=O)c3cccc4ccccc34)CC2)ccc1OC	?	4.5%	181.4%	-17.0%	6.8%	·
CC(C)NC(=O)c1ccc(OC2CSC2)cc1	0.3%	-5.6%	-8.2%	-6.3%	?	·
Clc1ccc2[nH]c3c(NCCCN4CCOCC4)ncnc3c2c1	4.5%	-1.0%	17.9%	-7.1%	-10.9%	·
Cn1c(=O)n(C)c2cc([N+](=O)[O-])c(N3CCN(S(=O)(=O)c4ccccc4)CC3)cc21	-5.5%	-0.5%	11.1%	-14.4%	-2.4%	·
O=C(N/N=C1/CCSC1)c1cc(Br)ccc1O	-4.4%	-2.5%	-58.3%	-3.6%	-3.9%	·
COc1ccc(CCNC(=O)C(=O)NCC2OCCN2S(=O)(=O)c2ccccc2)cc1OC (stereo not given)	2.6%	11.2µM*	-1.6%	5.1%	-6.4%	i
Cc1ccc(C(CC(=O)c2ccc(Cl)cc2)C(=O)O)cc1 (stereo not given)	0.1%	0.3%	-15.8%	·	-3.1%	·
CCC1(c2ccccc2)NC(=S)N(c2cccc(C)c2C)N1 (stereo not given)	14.0%	3.16µM*	-57.0%	6.1%	-9.1%	?
Cc1ccc(N(C(=O)c2ccc3c(c2)OCO3)C2C=CS(=O)(=O)C2)cc1C (stereo not given)	·	·	54.6%	4.8%	-0.9%	i
SMILES	Giardia FBPA inh	SARS PLpro yeast-1	AmpC no deterg	NS1 inh	AmpC inh detg	SARS PLpro yeast-2
Cc1ccc(CN(C)C(=O)C2CCC(=O)N(CCc3ccccc3)C2)o1 (stereo not given)	-15.3%	?	33.9%	14.4%	?	i
Cc1cc(SC#N)cc(C)c1NC(=O)CCl	-7.6%	·	-5.3%	-3.1%	-2.4%	i
Cc1ccc(C)c(N2CCN(C(=O)C3CCCN(S(=O)(=O)c4c(C)[nH]c(=O)[nH]c4=O)C3)CC2)c1 (stereo not given)	1.2%	10µM*	40.6%	-1.2%	?	i
COc1ccc(O)c(/C=N/Nc2nc3ccccc3[nH]2)c1	-11.5%	-0.2%	-35.2%	11.7%	0.7%	·
Cc1cc(C)c2nc(NNC(=O)c3ccc(S(=O)(=O)N4CCc5ccccc5C4)cc3)sc2c1	?	5.62µM*	-35.6%	?	3.9%	?
O=C(N/N=C/c1ccccn1)c1ccc(Br)cc1	9.2%	?	-23.7%	-50.0%	?	?
O=C(COC(=O)c1ccccc1NCCO)NNC(=O)c1cccs1	·	?	-7.2%	·	?	i
O=C(c1ccc(NC(=S)NCc2ccco2)cc1)N1CCCCC1	-2.6%	?	-2.5%	·	-10.2%	i
Oc1ccc(CN2CCC(Cc3ccccc3)CC2)c2cccnc12	-4.8%	2.51µM*	-21.4%	·	8.3%	?
C=C(C)Cn1c(SCC(=O)N/N=C/c2c(O)ccc3ccccc23)nc2ccccc2c1=O	-12.3%	10µM*	-40.0%	18.0%	?	+
O=C1c2ccccc2NC(c2cn[nH]c2-c2ccc(Cl)cc2)N1O (stereo not given)	?	7.94µM*	-52.8%	19.4%	-8.8%	?
O=C(CCN1CCOCC1)NC1CCCN(Cc2ccccc2F)C1 (stereo not given)	7.5%	?	-3.0%	5.3%	4.0%	i
COc1ccc(Cl)cc1NC(=O)[C@@]1(CC(=O)O)CC(/C=C/c2ccccc2)=NO1	10.3%	-1.0%	-17.6%	4.8%	-4.5%	·
COc1ccc(-c2cn(CCC(=O)O)c(-c3ccc(Cl)nc3)n2)cc1	·	?	-25.7%	·	-0.6%	i
CC1=NOC2(C)Nc3ncnn3C(c3ccccc3)C12 (stereo not given)	-2.7%	-8.5%	-0.2%	8.1%	-4.0%	·
CCOC(=O)[C@H]1[C@H]2COc3ccc(Br)cc3[C@@H]2N2C(=O)CN(Cc3ccco3)C(=O)[C@@]12C	·	?	142.9%	·	5.3%	i
CN(C)C1CCN(Cc2cc(COCc3ccccc3)c3cccnc3c2O)C1 (stereo not given)	·	10µM*!	28.8%	·	-10.8%	?
CC(C)N(Cc1cnn(C)c1)C(=O)c1ccc(OC2CCN(Cc3ccccn3)CC2)cc1	-11.8%	-5.1%	18.4%	3.1%	-8.4%	·
CCCCCC(C)NC(=O)c1ccoc1C (stereo not given)	1.3%	·	-14.6%	-26.9%	?	i
CC[n+]1c(/C=C(/C)SC)sc2ccccc21	-4.4%	3.55µM*	-13.7%	6.2%	?	i
O=[N+]([O-])c1ccccc1-c1ccc(C(=S)N2CCCCC2)o1	?	-1.3%	-34.9%	-2.1%	6.6%	·
CCOC(=O)C1(C)NC(c2cccs2)C2C(=O)N(c3ccc(C)cc3)C(=O)C21 (stereo not given)	5.1%	2.5%	-5.6%	·	-0.1%	·
